This is an account of results in PubChem BioAssay (NCATS).

“And” between values parts separate entries of the source, which are not always exact repeats. Equal entries are not always repeated. Inconclusive results are not listed. The source made the active and inactive calls. Unless noted, calls come from the whole dose curve; as a rule, active = well fitted curve in the direction sought with a large enough effect; inconclusive = small, poorly fitted or top-dose-only effect, or another doubt; inactive = no such curve, though single readings can be large; an effect the other way counts as inactive or inconclusive. Where a SMILES comes first, the peptide text is derived from it. [ ]: non-standard residue; d: D form. pGlu = O=C1CC[C@@H](C(=O)O)N1; Thz = O=C(O)[C@@H]1CSCN1

Experiment [1] can be described thus: qHTS Assay for Identifying Gametocytocidal Compounds (AID 743244).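 For max response: % is set by controls: 0 for no effect and ±100 for the full control effect; actives lower the fluorescent signal which means gametocytes are killed.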 Note: potency is the fitted concentration of half-maximal effect. The following applies: P. falciparum 3D7 stage III-V gametocytes, alamarBlue, 72 h; max response: stronger effect = lower value. In outline: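 Viability read-out was resazurin reduction (alamarBlue, 24 h) measured at Ex 525/Em 598 nm. Beforehand, late-stage (III-V) 3D7 P. falciparum gametocytes at 20,000 cells/well were incubated with compound 72 h at 37C under 5% CO2.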
(Quantitative high-throughput screening tests each substance at several concentrations.)

Experiment [2] is described as follows: qHTS assay for cell viability of HEK293 cells (AID 743288). For max response: % is set by controls: 0 for no effect and ±100 for the full control effect. Note: nearly all actives have a fitted effect of over 50% in size. Note: potency is the fitted concentration of half-maximal effect. The settings on record: ATP luminescence (CellTiter-Glo), 18 h; max response: stronger effect = lower value. In outline:
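Quantitative high-throughput screen: compounds were pinned onto parental HEK293 cells (2,000 per well) after a minimum 5 h settling at 37 C, incubated 18 h at 37 C, and intracellular ATP measured by luciferase luminescence.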

The nature of experiment [3]: qHTS assay for cell viability of the p53RE-bla HCT-116 cell line (AID 743292). Note: nearly all actives have a fitted effect of over 55% in size. Note: potency is the fitted concentration of half-maximal effect. In outline:
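Readout: CellTiter-Glo luminescence after 30 min RT. Treatment: compounds in DMSO, 16 h, 37 C. Cells: CellSensor p53RE-bla HCT-116, 4,000/well, preincubated 5 h.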

A short description of experiment [4]: qHTS profiling for inhibitors of Plasmodium falciparum (3D7) proliferation (AID 743322; call rule not given here;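 note: infected erythrocytes exposed to compound for 72 h before lysis; 100% = DMSO vehicle wells and 0% = 0.29 µM artemisinin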). The following applies: P. falciparum 3D7 proliferation; at 28.7 µM (top of the series) unless noted. In outline: (§1)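 Parasite DNA was quantified by SYBR Green I fluorescence (ex 485, em 535 nm) after overnight lysis in saponin/Triton buffer at room temperature. Cultures at 0.3% parasitemia and 2.5% hematocrit were first exposed to compound for 72 h at 37 C; signals were normalised to artemisinin (0.29 uM) and vehicle wells.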

The nature of experiment [5]: qHTS profiling for inhibitors of Plasmodium falciparum (DD2) proliferation (AID 743323; call rule not given here). The settings on record: lower = more inhibition; at 28.7 µM (top of the series) unless noted. In outline:
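P. falciparum Dd2-infected erythrocytes (0.3% parasitemia, 2.5% hematocrit) exposed 72 h at 37 C, 5% CO2. Lysis with SYBR Green, overnight at room temperature, fluorescence 485/535 nm; normalized to 0.29 uM artemisinin and DMSO.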

Experiment [6] can be described thus: qHTS profiling for inhibitors of Plasmodium falciparum (HB3) proliferation (AID 743324).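 Note: 100% = DMSO vehicle wells and 0% = artemisinin-treated control wells.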 The following applies: Plasmodium falciparum HB3 blood-stage proliferation; at 28.7 µM (top of the series) unless noted. In outline: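 SYBR Green fluorescence (485 ex/535 em) of lysed cultures, incubated overnight at room temperature in the dark, quantifies parasite DNA. Infected erythrocytes at 0.3% parasitemia and 2.5% hematocrit were exposed 72 h; values normalized to DMSO and 0.29 uM artemisinin controls.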

The nature of experiment [7]: qHTS profiling of the MIPE4 collection as inhibitors of Plasmodium falciparum (3D7) proliferation (AID 743344; call rule not given here;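 note: scaled between DMSO vehicle wells and 0.29 µM artemisinin as full inhibition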). The settings on record: P. falciparum 3D7 in erythrocytes, SYBR Green DNA fluorescence, 72 h; at 28.5 µM (top of the series). In outline:
as §1

Experiment [8] in a line: qHTS profiling of the MIPE4 collection as inhibitors of Plasmodium falciparum (DD2) proliferation (AID 743345; call rule not given here). The following applies: P. falciparum Dd2 in erythrocytes, SYBR Green DNA, 72 h; at 28.5 µM (top of the series). In outline:
as §1

A short description of experiment [9]: qHTS profiling of the MIPE4 collection as inhibitors of Plasmodium falciparum (DD2) proliferation (Rep 2) (AID 743346; call rule not given here). The following applies: P. falciparum Dd2 in erythrocytes, SYBR Green DNA, 72 h; at 28.5 µM (top of the series). In outline: as §1
The nature of experiment [10]: qHTS profiling of the MIPE4 collection as inhibitors of Plasmodium falciparum (HB3) proliferation (AID 743347; call rule not given here;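 note: plate controls were DMSO vehicle wells for no effect and artemisinin wells for full effect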). The settings on record: P. falciparum HB3 in erythrocytes, SYBR Green DNA, 72 h; at 28.5 µM (top of the series). In outline: as §1

Consider `C[N+]1(C)[C@@H]2CC(OC(=O)[C@H](CO)c3ccccc3)C[C@H]1[C@@H]1O[C@@H]12` (some centres undefined), for which the max response in experiment [1] is -10.6% (inactive). Still for that read-out and setting: to `Cc1ccc(O)c(-n2nc3ccccc3n2)c1` belongs -7.72% (inactive); to `C#CC1(O)CC[C@H]2[C@@H]3CCC4=CCCC[C@@H]4[C@H]3CC[C@@]21C` (some centres undefined), 18.8% (inactive); to `CN1C2CC(OC(=O)[C@H](CO)c3ccccc3)CC1C1OC12` (some centres undefined), 21.9% (inactive). The same measure, in the same setting: the value for `CC(C(=O)O)c1ccc2c(c1)[nH]c1ccc(Cl)cc12` (centres undefined) was 3.15% (inactive). Still for that read-out and setting: to `O=C(Nc1ccc(C(=O)O)c(O)c1)c1ccccc1` belongs 3.53% (inactive); to `C=C(Nc1ccc(OCC)cc1)Nc1ccc(OCC)cc1`, 14.6% (inactive) and 14.3% (inactive); to `CC(=O)c1ccc(OCC(=O)N2CCCCC2)cc1`, 6.76% (inactive).

`CCCCCCCC/C=C\CCCCCCCC(=O)NCCO`: the max response in [1] is 8.34% (inactive). In the case of `CCCCCC(O)c1cccc(OCc2ccc3ccccc3n2)c1` (centres undefined), in experiment [1], the max response was 5.39% (inactive). Same read-out and setting: the value for `NCCCS(=O)(=O)O` was 2.49% (inactive). Still for that read-out and setting: the value for `Nc1ncnc2c1c(I)cn2[C@@H]1C[C@H](N)[C@@H](O)[C@H]1O` was 12.6% (inactive); that for `Cc1[nH]cnc1CN1CCc2c(c3ccccc3n2C)C1=O` was -6.58% (inactive). Regarding `C/C(=N\O)c1ccc(OCC(=O)N2CCCCC2)cc1`, the max response in experiment [1] was 0.0539% (inactive). On the same count and under the same terms, to `CSc1nc(N)c2ncn([C@@H]3O[C@H](COP(=O)(O)OP(=O)(O)OP(=O)(O)O)[C@@H](O)[C@H]3O)c2n1` belongs 11.9% (inactive); to `O=C(O)/C=C/C(O)c1ccc(Cl)cc1` (centres undefined), -3.84% (inactive) and 16.6% (inactive); to `CC(C)(C=O)Cc1cc(C(C)(C)C)c(O)c(C(C)(C)C)c1`, 8.22% (inactive). Turning to `Cn1cc(C2=C(c3ccc(Cl)cc3Cl)C(=O)NC2=O)c2ccccc21`, the max response in [1] was 6.65% (inactive). In the case of `OCC1O[C@H]([S-])[C@H](O)[C@@H](O)[C@@H]1O.[Au+]` (some centres undefined), the Potency in experiment [1] is 2.82 µM (active).

`CCCCC[C@H](O)/C=C/[C@@H]1[C@@H](C/C=C\CCCC(=O)O)[C@@H](O)C[C@H]1O`: the max response in experiment [1] is -4.72% (inactive) and 7.02% (inactive). On the same count and under the same terms, the value for `CC1CN(S(=O)(=O)c2cccc3cnccc23)CCN1` (centres undefined) was 23.3% (inactive). On the same count and under the same terms, to `OCC1O[C@H](O)C(Cl)C(O)C1O` (some centres undefined) belongs 14.4% (inactive); to `N#C/C(=C\c1ccc(O)c(O)c1)C(=O)NCCCc1ccccc1`, 8.54% (inactive). Regarding `CC(N)C(=O)OC(C)(C)Cc1ccc(Cl)cc1` (centres undefined), the max response in experiment [1] was 11% (inactive) and 11.7% (inactive). `CCCCCCCCCCCC(=O)[O][Sn]([CH2]CCC)([CH2]CCC)[O]C(=O)CCCCCCCCCCC`: the max response in experiment [1] is -1.72% (inactive).

Consider `CCCCCCCCCCCCCCCC(=O)OC(CC(=O)O)C[N+](C)(C)C` (centres undefined), for which, in [1], the max response is -5.64% (inactive). Same read-out and setting: to `c1ccc(-c2ccccn2)nc1` belongs 29.6% (inactive); to `CN(C)C(N)=NCCC[C@H](N)C(=O)O`, -2.52% (inactive); to `CCOC(=O)c1ccccc1O`, -3.35% (inactive) and 9.79% (inactive). In the case of `CCCC(=O)OC[C@@H](OC(=O)CCC)[C@@H](OC(=O)CCC)[C@H](Cn1c2nc(=O)[nH]c(=O)c-2nc2cc(C)c(C)cc21)OC(=O)CCC`, the max response in experiment [1] was 3.76% (inactive). Consider `O=C1CC[C@@H](C(=O)N2CSC[C@H]2C(=O)O)N1` ([pGlu]-[Thz]-OH), for which the max response in [1] is 5.51% (inactive). On the same count and under the same terms, the value for `CCN1/C(=C/C(C)=O)Sc2ccc(OC)cc21` was 22.2% (inactive); that for `C[S+](CC[C@H](N)C(=O)O)C[C@H]1O[C@@H](n2cnc3c(N)ncnc32)[C@H](O)[C@@H]1O` (some centres undefined) was 6.19% (inactive) and -10.1% (inactive). Consider `Cc1cc(O)c2ccccc2c1O`, for which the Potency in [1] was 15.8 µM (active). For `Nc1nc(SCc2ccc([N+](=O)[O-])cc2)c2ncn([C@@H]3O[C@H](CO)[C@@H](O)[C@H]3O)c2n1`, the max response in experiment [1] was 22.6% (inactive).

In the case of `COc1cc2c3cc1Oc1cc(ccc1O)C[C@@H]1c4c(cc(OC)c(O)c4Oc4ccc(cc4)C[C@@H]3N(C)CC2)CC[N+]1(C)C`, the max response in experiment [1] was 1.34% (inactive). Turning to `N=C1N=C(N)c2cc3ccccc3cc21`, the Potency in experiment [2] is 44.7 µM (active); in experiment [3], 50.1 µM (active).

In the case of `CCCCCCCCCCCCCCCCCC(=O)O`, the max response in [1] is -10.4% (inactive); in experiment [2] it was -8.42% (inactive) and -6.66% (inactive) and -3.76% (inactive). For the same molecule, in experiment [3], the Potency result was “inactive”. As to `C=C[C@@H]1CN2CC[C@@H]1C[C@H]2[C@H](O)c1ccnc2ccc(OC)cc12`, the Potency in experiment [1] was 0.296 µM (active). Also, the remaining parasite growth % (stronger effect = lower value) in experiment [4] was determined as 0.99%. Further, in [5], the activity, percent of control was 1.73%. Further, the remaining proliferation (% of control), lower = more inhibition in experiment [6] was found to be 1.02%. In experiment [7], this molecule showed a parasite growth, % of DMSO control of 6.67%. Further, in [8], the parasite growth remaining, % of DMSO control (lower = more inhibition) was 9.34%. The molecule also had a parasite growth, % of control (lower = inhibition) in [9] of 20.6%. In addition, the growth, % of control in [10] was found to be 5.53%. For the molecule `O=C1CN(/N=C/c2ccc([N+](=O)[O-])o2)C(=O)N1`, in [1], the max response was 3.97% (inactive). The Potency entry in [3] was “inactive”. With `CC[C@@H](C)[C@H]1O[C@]2(CC[C@H]1C)C[C@@H]1C[C@@H](CC=C(C)[C@@H](O[C@H]3C[C@H](OC)[C@@H](O[C@H]4C[C@H](OC)[C@@H](O)[C@H](C)O4)[C@H](C)O3)[C@@H](C)C=CC=C3CO[C@@H]4[C@H](O)C(C)=C[C@@H](C(=O)O1)[C@]34O)O2`, in experiment [1], the Potency was 2.64 µM (active). In experiment [4], the remaining parasite growth % (stronger effect = lower value) was -0.904%. The activity, percent of control in experiment [5] was -0.0225%. Moreover, the remaining proliferation (% of control), lower = more inhibition in experiment [6] was -0.425%. Also, the parasite growth, % of DMSO control in experiment [7] came out at 35.5%. Also, in [8], the parasite growth remaining, % of DMSO control (lower = more inhibition) amounted to 6.32%. Moreover, the parasite growth, % of control (lower = inhibition) in [9] was found to be 38.4%. Further, the growth, % of control in experiment [10] came to 12.5%. With `Nc1ccc(O)c([N+](=O)[O-])c1`, the max response in [1] is -7.22% (inactive); in [2], -18.2% (inactive) and -13.9% (inactive). In addition, the Potency entry in experiment [3] was “inactive”. For `CN1CC(=O)N/C1=N/C(=O)Nc1cccc(Cl)c1`, the max response in [1] was 11.6% (inactive) and 35.9% (inactive). Besides, the remaining parasite growth % (stronger effect = lower value) in [4] was determined as 102%. The activity, percent of control in experiment [5] was found to be 106%. With `CCCCCCCCCCCCCCCC(=O)OC(C)C`, the max response in experiment [2] was -7.13% (inactive). For the same molecule, in experiment [3], the Potency entry is “inactive”. As for `C#C[C@]1(O)CC[C@H]2[C@@H]3CCc4cc(O)ccc4[C@H]3CC[C@@]21C`, the max response in [1] was 16.7% (inactive); in experiment [2], -11.3% (inactive) and -0.854% (inactive). Besides, the Potency entry in [3] is “inactive”. Regarding `C=CCCCCCCCCC(=O)O`, the max response in experiment [2] is -1.32% (inactive). The Potency result in experiment [3] was “inactive”. The like results for `O=C(Nc1ccccc1)c1cc([N+](=O)[O-])ccc1Cl` were, in that order, -11.7% (inactive) and “inactive”.
